For part of these data: Results with a measured potency or affinity are listed apart. Calls of active or inactive are those of the source. No rule for the calls is given here. Bridge positions count the residues as written; N and C are the ends. Square brackets hold non-standard residues; d marks the D form. Peptide text beside a SMILES is read from it. hArg = N=C(N)NCCCC[C@H](N)C(=O)O; Mpa = O=C(O)CCS
What was measured:
[1] = Ebola virus entry assay, green fluorescence channel
[2] = Ebola virus entry assay, blue channel fluorescence
[3] = Ebola virus entry assay, ratio channel
[4] = Ebola virus entry assay, green channel fluorescence
[5] = Ebola virus entry assay, reporter ratio channel; Channel type: primary
[6] = Ebola virus entry assay, blue channel (ratio component)
For efficacy in this document: 0% is about no effect.

C[C@H](O)C(=O)Nc1c(I)c(C(=O)NC(CO)CO)c(I)c(C(=O)NC(CO)CO)c1I
inactive: efficacy [1] 6.82% | outcome [2] | outcome [3] | outcome [4] | outcome [5] | outcome [6]

CS(=O)(=O)c1ccc(-c2cn3ccccc3n2)cc1
inactive: efficacy [1] -11.6% | outcome [2] | outcome [3] | outcome [4] | outcome [5] | outcome [6]

C[N+](C)(C)CC[N+]1(C)Cc2c(Cl)c(Cl)c(Cl)c(Cl)c2C1
inactive: efficacy [1] 13.2% | outcome [2] | outcome [3] | outcome [4] | outcome [5] | outcome [6]

N[C@@H](Cc1c[nH]c2ccc(O)cc12)C(=O)O
inactive: efficacy [1] 27.4% | outcome [2] | outcome [3] | outcome [4] | outcome [5] | outcome [6]

O=C1c2cccc(O)c2C(=O)c2c(O)cccc21
inactive: efficacy [1] -10.2% | outcome [2] | outcome [3] | outcome [4] | outcome [5] | outcome [6]

CCOc1cc(N)c(Cl)cc1C(=O)NCC1CN(Cc2ccc(F)cc2)CCO1 (stereo not drawn)
active: AC50 [5] 39.8 µM
inactive: efficacy [1] 26.3% | outcome [2] | outcome [3] | outcome [4] | outcome [6]

CC1(C)S[C@@H]2[C@H](N=CN3CCCCCC3)C(=O)N2[C@H]1C(=O)O
inactive: efficacy [1] -47.1% | outcome [2] | outcome [3] | outcome [4] | outcome [5] | outcome [6]

O=C1N(c2ccccc2)c2ccccc2C1(Cc1ccncc1)Cc1ccncc1
inactive: efficacy [1] 21.1% | outcome [2] | outcome [3] | outcome [4] | outcome [5] | outcome [6]

c1ccc(CC2=NCCN2)cc1
inactive: efficacy [1] -17.9% | outcome [2] | outcome [3] | outcome [4] | outcome [5] | outcome [6]

O=C1CC2(CCCC2)CC(=O)N1CCNCC1COc2ccccc2O1 (stereo not drawn)
inactive: efficacy [1] 16.2% | outcome [2] | outcome [3] | outcome [4] | outcome [5] | outcome [6]

CCCCC(CC)COC(=O)C(C#N)=C(c1ccccc1)c1ccccc1 (stereo not drawn)
inactive: efficacy [1] 53.9% | outcome [2] | outcome [3] | outcome [4] | outcome [5] | outcome [6]

CCC(=O)Nc1ccc(O)cc1
inactive: efficacy [1] -18.3% | outcome [2] | outcome [3] | outcome [4] | outcome [5] | outcome [6]

Cc1c(F)cc2c(=O)c(C(=O)O)cn3c2c1CCC3C (stereo not drawn)
inactive: efficacy [1] 17.9% | outcome [2] | outcome [3] | outcome [4] | outcome [5] | outcome [6]

C[N+]12CCC(CC1)C(OC(=O)C(O)(c1ccccc1)c1ccccc1)C2 (stereo not drawn)
inactive: efficacy [1] 11.2% | outcome [2] | outcome [3] | outcome [4] | outcome [5] | outcome [6]

CCn1ccnc1CC1COc2ccccc2O1 (stereo not drawn)
inactive: efficacy [1] -17.5% | outcome [2] | outcome [3] | outcome [4] | outcome [5] | outcome [6]

NC(=O)C1(N2CCCCC2)CCN(CCCC(=O)c2ccc(F)cc2)CC1
inactive: efficacy [1] 25.9% | outcome [2] | outcome [3] | outcome [4] | outcome [5] | outcome [6]

O=[N+]([O-])c1nccn1CO[C@@H](CO)[C@H](O)CO
inactive: efficacy [1] -11.8% | outcome [2] | outcome [3] | outcome [4] | outcome [5] | outcome [6]

CCOC(=O)C(=O)c1csc(NC=O)n1
inactive: efficacy [1] -15.8% | outcome [2] | outcome [3] | outcome [4] | outcome [5] | outcome [6]

C#C[C@]1(OC(C)=O)CC[C@H]2[C@@H]3CCC4=C[C@@H](OC(C)=O)CC[C@@H]4[C@H]3CC[C@@]21C
inactive: efficacy [1] -36.9% | outcome [2] | outcome [3] | outcome [4] | outcome [5] | outcome [6]

CCCCCCCCCCCCOCCOCCOCCOCCOCCOCCOCCOCCOCCO
inactive: efficacy [1] -12.9% | outcome [2] | outcome [3] | outcome [4] | outcome [5] | outcome [6]

C=CCSCC1Nc2cc(Cl)c(S(N)(=O)=O)cc2S(=O)(=O)N1 (stereo not drawn)
inactive: efficacy [1] -29.5% | outcome [2] | outcome [3] | outcome [4] | outcome [5] | outcome [6]

C[C@H](CCC(=O)O)[C@H]1CC[C@H]2[C@@H]3C(=O)C[C@@H]4CC(=O)CC[C@]4(C)[C@H]3CC(=O)[C@]12C
inactive: efficacy [1] -7.14% | outcome [2] | outcome [3] | outcome [4] | outcome [5] | outcome [6]

Nc1c(NC/C=C\COc2cc(CN3CCCCC3)ccn2)c(=O)c1=O
inactive: efficacy [1] -32.1% | outcome [2] | outcome [3] | outcome [4] | outcome [5] | outcome [6]

CCOC(=O)[C@H](CCc1ccccc1)N[C@@H](C)C(=O)N(CC(=O)O)C1Cc2ccccc2C1
inactive: efficacy [1] 28.2% | outcome [2] | outcome [4] | outcome [6]
active: AC50 [3] 20 µM | AC50 [5] 20 µM

O=C(O)c1ccc(OCCN2CCCCC2)cc1
inactive: efficacy [1] -23.5% | outcome [2] | outcome [3] | outcome [4] | outcome [5] | outcome [6]

NC1=NCC2c3ccccc3Cc3ccccc3N12 (stereo not drawn)
inactive: efficacy [1] 22.9% | outcome [2] | outcome [3] | outcome [4] | outcome [5] | outcome [6]

NC(CSCC(=O)O)C(=O)O (stereo not drawn)
inactive: efficacy [1] -16% | outcome [2] | outcome [3] | outcome [4] | outcome [5] | outcome [6]

CC(=O)Oc1c(C)c(C)c2c(c1C)CC[C@@](C)(CCC[C@H](C)CCC[C@H](C)CCCC(C)C)O2
inactive: efficacy [1] -9.77% | outcome [2] | outcome [3] | outcome [4] | outcome [5] | outcome [6]

CN1[C@@H]2CC[C@H]1CC(NC(=O)n1c(=O)[nH]c3ccccc31)C2 (stereo partly drawn)
inactive: efficacy [1] -15.6% | outcome [2] | outcome [3] | outcome [4] | outcome [5] | outcome [6]

O=C(O)CCC(=O)Nc1ccc(S(=O)(=O)Nc2nccs2)cc1
inactive: efficacy [1] -34.8% | outcome [2] | outcome [3] | outcome [4] | outcome [5] | outcome [6]

OC(CN1CCC(Cc2ccc(F)cc2)CC1)c1ccc(Cl)cc1 (stereo not drawn)
inactive: efficacy [1] -10% | outcome [2] | outcome [3] | outcome [4] | outcome [5] | outcome [6]

OC[C@]1(O)OC[C@@H](O)[C@H](O)[C@@H]1O
inactive: efficacy [1] -31% | outcome [2] | outcome [3] | outcome [4] | outcome [5] | outcome [6]

Cc1c(N)c(=O)n(-c2ccccc2)n1C
inactive: efficacy [1] -25.5% | outcome [2] | outcome [3] | outcome [4] | outcome [5] | outcome [6]

CC[N+](CC)(CC)CCOC(=O)C(C1CCCC1)C1CCCC1
inactive: efficacy [1] 39.4% | outcome [2] | outcome [3] | outcome [4] | outcome [5] | outcome [6]

COc1ccc2cc(C=O)ccc2c1
inactive: efficacy [1] -11.5% | outcome [2] | outcome [3] | outcome [4] | outcome [5] | outcome [6]

CC(=O)OC[C@H]1O[C@@](COC(C)=O)(O[C@H]2O[C@H](COC(C)=O)[C@@H](OC(C)=O)[C@H](OC(C)=O)[C@H]2OC(C)=O)[C@@H](OC(C)=O)[C@@H]1OC(C)=O
inactive: efficacy [1] 9.99% | outcome [2] | outcome [3] | outcome [4] | outcome [5] | outcome [6]

O=C1NC(=O)[C@@]2(CCOc3ccc(F)cc32)N1
inactive: efficacy [1] -52% | outcome [2] | outcome [3] | outcome [4] | outcome [5] | outcome [6]

CC(=O)Nc1ccc(S(=O)(=O)Nc2ccc([N+](=O)[O-])cc2)cc1
inactive: efficacy [1] -17.6% | outcome [2] | outcome [3] | outcome [4] | outcome [5] | outcome [6]

CCN(CC)CCNC(=O)c1cc(Br)c(N)cc1OC
inactive: efficacy [1] 15.9% | outcome [2] | outcome [3] | outcome [4] | outcome [5] | outcome [6]

O=c1[nH]c2ccccc2c(=O)n1CCCl
inactive: efficacy [1] -18.7% | outcome [2] | outcome [3] | outcome [4] | outcome [5] | outcome [6]

Nc1nc(=O)n([C@@H]2O[C@H](CO)[C@@H](O)[C@@H]2F)cc1I
inactive: efficacy [1] -12.8% | outcome [2] | outcome [3] | outcome [4] | outcome [5] | outcome [6]

CCN(CC)C(=O)C1CN2CCc3cc(OC)c(OC)cc3C2CC1OC(C)=O (stereo not drawn)
inactive: efficacy [1] -20.8% | outcome [2] | outcome [3] | outcome [4] | outcome [5] | outcome [6]

CCOc1c(N2CCOCC2)cnn(C)c1=O
inactive: efficacy [1] -16.1% | outcome [2] | outcome [3] | outcome [4] | outcome [5] | outcome [6]

NC(=O)[C@@H]1CSSCCC(=O)N[C@@H](CCCCN=C(N)N)C(=O)NCC(=O)N[C@@H](CC(=O)O)C(=O)N[C@@H](Cc2c[nH]c3ccccc23)C(=O)N2CCC[C@H]2C(=O)N1 ([Mpa][hArg]GDWPC-NH2; disulfide 1-7)
inactive: efficacy [1] 12.3% | outcome [2] | outcome [3] | outcome [4] | outcome [5] | outcome [6]

COc1cc(O)c(C(=O)c2ccccc2)cc1S(=O)(=O)O
inactive: efficacy [1] 11.7% | outcome [2] | outcome [3] | outcome [4] | outcome [5] | outcome [6]

Cc1ncc(COP(=O)(O)O)c(C=O)c1O
inactive: efficacy [1] -34.1% | outcome [2] | outcome [3] | outcome [4] | outcome [5] | outcome [6]

O=c1cc(CO)occ1O
inactive: efficacy [1] 16.7% | outcome [2] | outcome [3] | outcome [4] | outcome [5] | outcome [6]

CC(=O)Oc1ccc(C2(c3ccc(OC(C)=O)cc3)C(=O)Nc3ccccc32)cc1
inactive: efficacy [1] -16% | outcome [2] | outcome [3] | outcome [4] | outcome [5] | outcome [6]

Cc1ccc(O)c(-n2nc3ccccc3n2)c1
inactive: efficacy [1] 21% | outcome [2] | outcome [3] | outcome [4] | outcome [5] | outcome [6]

CCOC(=O)n1ccn(C)c1=S
inactive: efficacy [1] -11.5% | outcome [2] | outcome [3] | outcome [4] | outcome [5] | outcome [6]

NCC1CCC(C(=O)Oc2ccc(CCC(=O)O)cc2)CC1 (stereo not drawn)
inactive: efficacy [1] 32.3% | outcome [2] | outcome [3] | outcome [4] | outcome [5] | outcome [6]

C[C@@]12CCC[C@H]1[C@@H]1CC[C@H]3C[C@@H](O)CC[C@]3(C)[C@H]1CC2
inactive: efficacy [1] -12.6% | outcome [2] | outcome [3] | outcome [4] | outcome [5] | outcome [6]

CCN[C@@H]1C[C@H](N)[C@@H](OC2OC(CN)=CCC2N)[C@H](O)[C@H]1O[C@H]1OC[C@](C)(O)[C@H](NC)[C@H]1O (stereo partly drawn)
inactive: efficacy [1] -8.89% | outcome [2] | outcome [3] | outcome [4] | outcome [5] | outcome [6]

CCOC(=O)CN1CCCC1=O
inactive: efficacy [1] 24% | outcome [2] | outcome [3] | outcome [4] | outcome [5] | outcome [6]

CC(=O)CCC(=O)O
inactive: efficacy [1] 10.9% | outcome [2] | outcome [3] | outcome [4] | outcome [5] | outcome [6]

CCCn1cnc2c1c(=O)n(CCCCC(C)=O)c(=O)n2C
inactive: efficacy [1] 33.9% | outcome [2] | outcome [3] | outcome [4] | outcome [5] | outcome [6]

CC1(C)[C@@H](OC(=O)CCC(=O)O)CC[C@]2(C)[C@H]3C(=O)C=C4[C@@H]5C[C@@](C)(C(=O)O)CC[C@]5(C)CC[C@@]4(C)[C@]3(C)CC[C@@H]12
inactive: efficacy [1] 12.7% | outcome [2] | outcome [3] | outcome [4] | outcome [5] | outcome [6]

CCCCN1CCCC[C@H]1C(=O)Nc1c(C)cccc1C
inactive: efficacy [1] 30% | outcome [2] | outcome [3] | outcome [4] | outcome [6]
active: AC50 [5] 39.8 µM
